Test results as given in the supplement of paper PMC10646978.
± gives the standard deviation.

Experiments:
Settings in all cases: modulator concentration 10 µM
[1] = system: RAW-Dual (murine macrophage reporter line); test: NF-kB reporter (SEAP) activity fold change vs agonist alone; higher = enhanced NF-kB activity
Procedure, shortened: (§1)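 RAW-Dual murine macrophage reporter cells were seeded at 50 000 per well in 384-well plates and pre-incubated 1 hour at 37 °C with compound pin-transferred to 10 μM final. After 1 hour, a PRR agonist was added and cells incubated overnight. Supernatant NF-κB (SEAP, QUANTI-Blue, 620 nm absorbance) and IRF (Lucia luciferase, QUANTI-Luc, luminescence) signals were divided by the mean agonist-only control on the same plate to give fold change. Two replicate plates were averaged, with errors by propagation.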

[2] = system: RAW-Dual (murine macrophage reporter line); test: IRF reporter (Lucia luciferase) activity fold change vs agonist alone; higher = enhanced IRF activity
Procedure, shortened: as §1

[3] = system: RAW-Dual (murine macrophage reporter line); test: viability score (confluency relative to resting cells, overnight) (fraction); higher = more viable, active = viable (0.7 or more)
Procedure, shortened: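 Overnight exposure to 10 μM final compound was carried out on RAW-Dual macrophages in 384-well plates. IncuCyte software generated two confluency masks over all wells imaged with IncuCyte. The viability score gives confluency in relation to resting cells. A compound met the cutoff if each mask exceeded 70% of resting cells.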

[4] = agonist: CpG ODN 1826 0.5 ug/mL

Row | SMILES | NF-kB reporter [1, 4] | NF-kB reporter ([1]; agonist: LPS 0.1 ug/mL) | NF-kB reporter ([1]; agonist: MPLA […]) | IRF reporter ([2]; agonist: 3'3'-cGAMP 10 ug/mL) | IRF reporter ([2]; agonist: LPS 0.1 ug/mL) | IRF reporter ([2]; agonist: MPLA […]) | viability score [3]
1 | Cc1cc(O)nc(NN)n1 | 1.06 ± 0.087 | 1.01 ± 0.062 | 1.02 ± 0.033 | 0.983 ± 0.054 | 0.971 ± 0.13 | 0.861 ± 0.13 | 0.999 (active)
2 | NCC(=O)O | 0.965 ± 0.073 | 0.999 ± 0.064 | 0.96 ± 0.021 | 0.912 ± 0.068 | 1.02 ± 0.12 | 1.23 ± 0.21 | 1 (active)
3 | O=C(CC1Sc2ccccc2NC1=O)Nc1ccccc1Cl (configuration not stated) | 1 ± 0.079 | 0.989 ± 0.067 | 1.01 ± 0.036 | 1.15 ± 0.21 | 1.04 ± 0.043 | 1.04 ± 0.15 | 1 (active)
4 | CC(=O)N=c1sc(S(N)(=O)=O)nn1C [Prestw-802] | 1.06 ± 0.11 | 0.991 ± 0.098 | 1.02 ± 0.12 | 0.986 ± 0.031 | 1.26 ± 0.15 | 1.39 ± 0.19 | 1.03 (active)
5 | O=S(=O)(NCc1ccccn1)c1cccc(Cl)c1 | 0.918 ± 0.039 | 0.986 ± 0.12 | 1.06 ± 0.057 | 1.02 ± 0.061 | 1.32 ± 0.17 | 1.49 ± 0.46 | 0.986 (active)
6 | CC(=O)Oc1ccccc1C(=O)O | 1.01 ± 0.085 | 1.05 ± 0.079 | 0.959 ± 0.048 | 1.02 ± 0.068 | 0.964 ± 0.044 | 0.884 ± 0.11 | 0.998 (active)
7 | CCNC(=O)c1ccc(CN2CCc3ccccc3C2)cc1 | 1.12 ± 0.09 | 1.13 ± 0.074 | 0.958 ± 0.059 | 0.905 ± 0.039 | 1.37 ± 0.29 | 1.04 ± 0.075 | 1.01 (active)
8 | CCN(CC)c1nc(Nc2ccc([N+](=O)[O-])cc2)nc(N(CC)CC)n1 | 0.635 ± 0.04 | 1.07 ± 0.069 | 0.953 ± 0.058 | 0.972 ± 0.044 | 1.16 ± 0.12 | 1.01 ± 0.12 | 0.998 (active)
9 | Cc1cccc2sc(OC3CN(C(=O)Nc4ccccc4C(F)(F)F)C3)nc12 | 0.912 ± 0.047 | 1.13 ± 0.089 | 0.872 ± 0.043 | 1.12 ± 0.065 | 1.19 ± 0.19 | 1.15 ± 0.31 | 0.981 (active)
10 | CC(C)C(C(=O)Nc1ccccc1C(N)=O)N1C(=O)c2ccccc2C1=O (configuration not stated) | 0.93 ± 0.085 | 1.1 ± 0.071 | 0.932 ± 0.058 | 1.02 ± 0.043 | 1.34 ± 0.16 | 1.16 ± 0.075 | 1.01 (active)
11 | COc1ccc(CN2CCN(C(c3ccc(F)cc3)c3ccc(F)cc3)CC2)c(OC)c1OC.Cl.Cl | 0.742 ± 0.032 | 0.927 ± 0.084 | 0.916 ± 0.049 | 0.604 ± 0.038 | 1.02 ± 0.24 | 1.17 ± 0.47 | 0.985 (active)
12 | CNCCC=C1c2ccccc2CCc2ccccc21.Cl | 0.45 ± 0.07 | 1.14 ± 0.21 | 1.8 ± 0.13 | 0.41 ± 0.014 | 1.11 ± 0.24 | 1.99 ± 0.4 | 0.293 (inactive)
13 | CCCCCCc1ccc(O)cc1O | 1.02 ± 0.14 | 0.919 ± 0.21 | 0.874 ± 0.058 | 0.588 ± 0.057 | 1.2 ± 0.23 | 1.2 ± 0.13 | 0.298 (inactive)
14 | CCOc1nc2cccc(C(=O)O)c2n1Cc1ccc(-c2ccccc2-c2nnn[nH]2)cc1 [Prestw-1258] | 1.29 ± 0.26 | 1.16 ± 0.11 | 0.925 ± 0.074 | 0.918 ± 0.029 | 0.914 ± 0.093 | 1.14 ± 0.14 | 0.995 (active)
15 | CCC(=O)N1CCCC1c1nc2ccccc2n1CCOc1ccc(Cl)cc1 (configuration not stated) | 0.717 ± 0.18 | 1.15 ± 0.063 | 1.2 ± 0.095 | 0.967 ± 0.097 | 0.992 ± 0.21 | 1.1 ± 0.1 | 0.996 (active)
16 | COc1c(C)c2c(c(O)c1C/C=C(\C)CCC(=O)O)C(=O)OC2 | 0.602 ± 0.047 | 0.146 ± 0.007 | 0.352 ± 0.032 | 0.453 ± 0.03 | 1.13 ± 0.066 | 1.31 ± 0.11 | 0.587 (inactive)
17 | COc1c(OC)c2occc2c2oc(=O)ccc12 | 1.14 ± 0.32 | 0.86 ± 0.083 | 0.941 ± 0.059 | 0.551 ± 0.018 | 0.586 ± 0.17 | 0.67 ± 0.07 | 0.968 (active)
18 | O=[N+]([O-])c1ccc(C=CC=Nc2ccc(-c3nc4ccccc4s3)c(O)c2)cc1 | 0.813 ± 0.06 | 1.04 ± 0.067 | 0.971 ± 0.034 | 0.746 ± 0.042 | 0.973 ± 0.082 | 0.946 ± 0.079 | 0.994 (active)
19 | Cc1ccc(C2C=C(c3ccccc3)Nc3ncnn32)cc1 (configuration not stated) | 0.956 ± 0.089 | 1.07 ± 0.12 | 0.893 ± 0.064 | 1.1 ± 0.056 | 1.13 ± 0.11 | 1.23 ± 0.35 | 0.982 (active)
20 | COc1ccc(CNCc2cccc3ccccc23)cc1OC | 0.482 ± 0.04 | 0.912 ± 0.094 | 0.966 ± 0.042 | 0.832 ± 0.15 | 1.06 ± 0.086 | 1.16 ± 0.21 | 0.997 (active)
21 | CC(C)c1c(C(=O)Nc2ccccc2)c(-c2ccccc2)c(-c2ccc(F)cc2)n1CC[C@@H](O)C[C@@H](O)CC(=O)O [Prestw-1232] | 1.63 ± 0.21 | 1.05 ± 0.11 | 1.16 ± 0.033 | 0.893 ± 0.036 | 0.928 ± 0.068 | 1.13 ± 0.12 | 0.995 (active)
22 | O=C1NC(=O)[C@@H](c2cn3c4c(cccc24)CCC3)[C@@H]1c1c[nH]c2ccccc12 | 1.1 ± 0.051 | 1.02 ± 0.17 | 1.12 ± 0.13 | 0.971 ± 0.058 | 0.921 ± 0.18 | 0.948 ± 0.27 | 1.01 (active)
23 | CN1CCN(CCCN2c3ccccc3Sc3ccc(C(F)(F)F)cc32)CC1.Cl.Cl | 0.958 ± 0.043 | 1.03 ± 0.11 | 1.3 ± 0.11 | 0.788 ± 0.056 | 1.12 ± 0.22 | 1.22 ± 0.39 | 1.02 (active)
24 | Br.COc1ccc(C2=NN(c3nc(-c4ccc(OC)c(F)c4)cs3)C(c3ccc(OC)cc3)C2)cc1 (configuration not stated) | 0.964 ± 0.068 | 0.997 ± 0.11 | 0.914 ± 0.1 | 0.805 ± 0.071 | 1.22 ± 0.08 | 1.05 ± 0.39 | 1.01 (active)
25 | Cc1cc(C(=O)NCc2sc(-c3ccccc3Cl)nc2C)c(C)o1 | 0.883 ± 0.039 | 1 ± 0.081 | 1.09 ± 0.061 | 0.98 ± 0.047 | 1.11 ± 0.25 | 1.27 ± 0.44 | 0.984 (active)
26 | O=C(NCc1cccc(Oc2ccccn2)c1)C1c2ccccc2Oc2ccccc21 | 0.52 ± 0.041 | 1.12 ± 0.088 | 0.883 ± 0.039 | 0.801 ± 0.077 | 1.01 ± 0.12 | 1.11 ± 0.27 | 0.992 (active)
